The supplement of paper PMC11732987, “Enantioselective OTUD7B fragment discovery through chemoproteomics screening and high-throughput optimisation” (Communications Chemistry, 2025)

Assays:
Test in all cases: log2 ratio of Biotin-Ahx-Ub-VS probe labelling (fragment/DMSO); higher = less target engagement (more negative = stronger competition), active = hit call of the paper (q ≤ 0.05, log2 ratio ≤ -1)
Conditions in all cases: compound concentration: 200 uM; treatment time: 3 h
USP16 = USP16 (UniProt Q9Y5T5)
Outline: (§1)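 Labelled DUBs from HEK293T lysate were NeutrAvidin-enriched, digested with LysC and trypsin, and run by diaPASEF LC-MS/MS. Before that, each 495 µg sample in Tris/CHAPS/IGEPAL buffer with protease inhibitors was treated in triplicate with fragment at 200 µM or vehicle for 3 h, then with Biotin-Ahx-Ub-VS at 0.5 µM final for 1 h. Values are average log2 ratios of fragment over vehicle by unpaired t-test, based on global-median-normalised Spectronaut label-free quantities from proteins with ≥2 unique peptides.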

USP19 = target: T1, USP19 (UniProt O94966)
T1 sequence (whole entry): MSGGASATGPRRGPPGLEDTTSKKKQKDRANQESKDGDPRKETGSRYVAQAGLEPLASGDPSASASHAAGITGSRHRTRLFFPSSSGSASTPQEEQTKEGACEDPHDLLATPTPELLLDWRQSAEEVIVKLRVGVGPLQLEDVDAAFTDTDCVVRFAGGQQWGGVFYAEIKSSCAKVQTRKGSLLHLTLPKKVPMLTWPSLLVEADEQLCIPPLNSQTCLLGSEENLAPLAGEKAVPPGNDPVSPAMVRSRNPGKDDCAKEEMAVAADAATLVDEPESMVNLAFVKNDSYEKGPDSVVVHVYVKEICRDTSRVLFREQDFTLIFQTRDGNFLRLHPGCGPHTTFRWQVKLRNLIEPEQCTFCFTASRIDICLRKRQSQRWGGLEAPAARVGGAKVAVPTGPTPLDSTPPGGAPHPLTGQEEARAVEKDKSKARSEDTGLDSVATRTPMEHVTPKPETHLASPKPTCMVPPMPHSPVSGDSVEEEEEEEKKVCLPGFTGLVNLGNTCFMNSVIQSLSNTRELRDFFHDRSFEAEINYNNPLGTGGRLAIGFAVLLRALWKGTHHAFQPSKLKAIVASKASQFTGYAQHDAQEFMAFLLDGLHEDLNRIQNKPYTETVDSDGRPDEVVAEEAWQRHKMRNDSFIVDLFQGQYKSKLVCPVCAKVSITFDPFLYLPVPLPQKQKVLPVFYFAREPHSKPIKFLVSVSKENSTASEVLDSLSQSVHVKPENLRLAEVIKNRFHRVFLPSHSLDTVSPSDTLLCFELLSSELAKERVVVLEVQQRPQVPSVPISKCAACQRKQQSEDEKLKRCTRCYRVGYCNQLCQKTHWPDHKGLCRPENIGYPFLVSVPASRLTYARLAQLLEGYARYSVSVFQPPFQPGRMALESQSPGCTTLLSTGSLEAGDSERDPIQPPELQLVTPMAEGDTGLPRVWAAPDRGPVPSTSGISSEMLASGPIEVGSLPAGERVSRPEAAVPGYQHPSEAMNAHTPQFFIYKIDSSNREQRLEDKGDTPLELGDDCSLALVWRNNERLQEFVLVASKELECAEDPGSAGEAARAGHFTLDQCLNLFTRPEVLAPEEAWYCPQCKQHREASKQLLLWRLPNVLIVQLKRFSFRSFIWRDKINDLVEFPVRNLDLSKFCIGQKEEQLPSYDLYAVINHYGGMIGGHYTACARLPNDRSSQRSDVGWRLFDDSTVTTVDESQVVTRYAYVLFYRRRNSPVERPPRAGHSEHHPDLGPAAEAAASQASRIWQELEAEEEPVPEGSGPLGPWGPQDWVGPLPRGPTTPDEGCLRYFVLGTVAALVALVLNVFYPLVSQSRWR
Outline: as §1

USP24 = USP24 (UniProt Q9UPU5)
Outline: as §1

USP25 = target: T2, USP25 (UniProt Q9UHP3)
T2 sequence (whole entry): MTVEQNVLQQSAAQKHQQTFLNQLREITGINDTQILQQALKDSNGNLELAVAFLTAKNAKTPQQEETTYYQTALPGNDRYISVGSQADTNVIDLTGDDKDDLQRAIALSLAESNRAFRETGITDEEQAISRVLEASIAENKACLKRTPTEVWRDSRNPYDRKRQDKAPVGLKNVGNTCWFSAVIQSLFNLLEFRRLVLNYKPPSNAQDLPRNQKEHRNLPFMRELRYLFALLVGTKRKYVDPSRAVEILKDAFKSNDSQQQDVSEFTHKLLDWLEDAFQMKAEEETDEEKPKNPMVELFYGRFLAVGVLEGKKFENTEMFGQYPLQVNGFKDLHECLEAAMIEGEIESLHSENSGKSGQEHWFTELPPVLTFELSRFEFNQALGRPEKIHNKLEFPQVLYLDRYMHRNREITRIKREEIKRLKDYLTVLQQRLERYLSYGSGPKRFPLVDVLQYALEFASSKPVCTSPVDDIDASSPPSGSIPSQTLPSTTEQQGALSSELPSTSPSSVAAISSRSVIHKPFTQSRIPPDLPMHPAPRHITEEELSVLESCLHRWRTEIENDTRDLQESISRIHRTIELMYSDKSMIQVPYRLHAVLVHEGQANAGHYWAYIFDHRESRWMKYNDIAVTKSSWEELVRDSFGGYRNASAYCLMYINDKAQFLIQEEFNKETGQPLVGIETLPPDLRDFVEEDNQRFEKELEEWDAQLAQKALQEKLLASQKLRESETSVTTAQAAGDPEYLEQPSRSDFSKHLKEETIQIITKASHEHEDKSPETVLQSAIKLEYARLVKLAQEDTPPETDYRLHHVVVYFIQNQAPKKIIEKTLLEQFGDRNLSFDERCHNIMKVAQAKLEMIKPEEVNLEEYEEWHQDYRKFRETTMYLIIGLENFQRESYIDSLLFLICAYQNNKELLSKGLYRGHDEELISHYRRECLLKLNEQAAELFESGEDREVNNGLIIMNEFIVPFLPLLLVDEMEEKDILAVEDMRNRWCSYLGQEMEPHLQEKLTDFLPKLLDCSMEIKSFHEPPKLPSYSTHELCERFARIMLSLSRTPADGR
Outline: as §1

USP28 = target: T3, USP28 (UniProt Q96RU2)
T3 sequence (whole entry): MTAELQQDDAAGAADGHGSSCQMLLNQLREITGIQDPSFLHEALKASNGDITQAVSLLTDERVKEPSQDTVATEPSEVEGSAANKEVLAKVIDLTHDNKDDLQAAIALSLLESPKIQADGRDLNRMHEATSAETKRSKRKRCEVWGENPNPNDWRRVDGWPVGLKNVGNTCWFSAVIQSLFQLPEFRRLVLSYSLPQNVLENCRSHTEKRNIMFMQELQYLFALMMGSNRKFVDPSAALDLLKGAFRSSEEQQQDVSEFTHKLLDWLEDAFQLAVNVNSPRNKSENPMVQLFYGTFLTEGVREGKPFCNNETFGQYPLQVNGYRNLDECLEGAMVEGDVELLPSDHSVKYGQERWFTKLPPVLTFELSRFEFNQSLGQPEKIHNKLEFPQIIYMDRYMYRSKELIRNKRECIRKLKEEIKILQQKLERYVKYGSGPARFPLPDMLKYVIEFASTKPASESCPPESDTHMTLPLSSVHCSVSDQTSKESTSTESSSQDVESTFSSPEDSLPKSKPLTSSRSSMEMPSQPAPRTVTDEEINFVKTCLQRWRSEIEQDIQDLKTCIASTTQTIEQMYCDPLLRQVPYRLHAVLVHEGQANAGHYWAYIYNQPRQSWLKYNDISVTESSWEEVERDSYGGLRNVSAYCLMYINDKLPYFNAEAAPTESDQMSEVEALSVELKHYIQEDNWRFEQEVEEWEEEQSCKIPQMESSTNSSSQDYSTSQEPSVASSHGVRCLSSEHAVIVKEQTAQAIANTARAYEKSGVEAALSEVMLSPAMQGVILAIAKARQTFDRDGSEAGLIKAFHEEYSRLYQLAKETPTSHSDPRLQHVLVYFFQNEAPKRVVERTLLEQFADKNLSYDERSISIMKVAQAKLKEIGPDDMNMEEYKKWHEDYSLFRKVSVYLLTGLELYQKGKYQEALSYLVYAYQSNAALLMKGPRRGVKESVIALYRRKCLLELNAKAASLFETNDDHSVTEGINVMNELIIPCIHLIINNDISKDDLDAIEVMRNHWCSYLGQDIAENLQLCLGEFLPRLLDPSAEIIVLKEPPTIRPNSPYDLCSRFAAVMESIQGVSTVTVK
Outline: as §1

Measured: log2 ratio of Biotin-Ahx-Ub-VS probe labelling

Chain of USP16 (Q9Y5T5 whole entry, looked up, the tested form may be a part): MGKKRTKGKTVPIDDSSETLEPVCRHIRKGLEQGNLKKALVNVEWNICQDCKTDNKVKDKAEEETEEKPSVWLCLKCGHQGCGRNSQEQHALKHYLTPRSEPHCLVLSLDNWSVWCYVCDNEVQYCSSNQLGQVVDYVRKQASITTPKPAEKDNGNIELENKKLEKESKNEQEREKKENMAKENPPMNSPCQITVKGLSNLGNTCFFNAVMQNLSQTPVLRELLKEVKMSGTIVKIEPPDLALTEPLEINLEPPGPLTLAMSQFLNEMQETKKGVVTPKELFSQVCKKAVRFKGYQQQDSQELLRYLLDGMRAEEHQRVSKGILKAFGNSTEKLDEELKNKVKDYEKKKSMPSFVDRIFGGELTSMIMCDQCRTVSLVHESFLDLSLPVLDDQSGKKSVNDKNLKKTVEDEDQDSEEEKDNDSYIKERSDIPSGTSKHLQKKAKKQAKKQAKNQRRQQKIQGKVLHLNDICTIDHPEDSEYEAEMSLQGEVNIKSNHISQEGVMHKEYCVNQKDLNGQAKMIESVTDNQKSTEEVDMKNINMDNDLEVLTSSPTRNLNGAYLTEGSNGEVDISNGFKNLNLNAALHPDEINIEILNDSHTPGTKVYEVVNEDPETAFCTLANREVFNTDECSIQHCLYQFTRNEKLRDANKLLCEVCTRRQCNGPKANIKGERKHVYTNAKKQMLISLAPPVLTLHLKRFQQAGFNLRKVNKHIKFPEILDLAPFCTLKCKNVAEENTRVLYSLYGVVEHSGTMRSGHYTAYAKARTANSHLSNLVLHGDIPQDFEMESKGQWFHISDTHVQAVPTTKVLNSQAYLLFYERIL
Chain of USP24 (Q9UPU5 whole entry): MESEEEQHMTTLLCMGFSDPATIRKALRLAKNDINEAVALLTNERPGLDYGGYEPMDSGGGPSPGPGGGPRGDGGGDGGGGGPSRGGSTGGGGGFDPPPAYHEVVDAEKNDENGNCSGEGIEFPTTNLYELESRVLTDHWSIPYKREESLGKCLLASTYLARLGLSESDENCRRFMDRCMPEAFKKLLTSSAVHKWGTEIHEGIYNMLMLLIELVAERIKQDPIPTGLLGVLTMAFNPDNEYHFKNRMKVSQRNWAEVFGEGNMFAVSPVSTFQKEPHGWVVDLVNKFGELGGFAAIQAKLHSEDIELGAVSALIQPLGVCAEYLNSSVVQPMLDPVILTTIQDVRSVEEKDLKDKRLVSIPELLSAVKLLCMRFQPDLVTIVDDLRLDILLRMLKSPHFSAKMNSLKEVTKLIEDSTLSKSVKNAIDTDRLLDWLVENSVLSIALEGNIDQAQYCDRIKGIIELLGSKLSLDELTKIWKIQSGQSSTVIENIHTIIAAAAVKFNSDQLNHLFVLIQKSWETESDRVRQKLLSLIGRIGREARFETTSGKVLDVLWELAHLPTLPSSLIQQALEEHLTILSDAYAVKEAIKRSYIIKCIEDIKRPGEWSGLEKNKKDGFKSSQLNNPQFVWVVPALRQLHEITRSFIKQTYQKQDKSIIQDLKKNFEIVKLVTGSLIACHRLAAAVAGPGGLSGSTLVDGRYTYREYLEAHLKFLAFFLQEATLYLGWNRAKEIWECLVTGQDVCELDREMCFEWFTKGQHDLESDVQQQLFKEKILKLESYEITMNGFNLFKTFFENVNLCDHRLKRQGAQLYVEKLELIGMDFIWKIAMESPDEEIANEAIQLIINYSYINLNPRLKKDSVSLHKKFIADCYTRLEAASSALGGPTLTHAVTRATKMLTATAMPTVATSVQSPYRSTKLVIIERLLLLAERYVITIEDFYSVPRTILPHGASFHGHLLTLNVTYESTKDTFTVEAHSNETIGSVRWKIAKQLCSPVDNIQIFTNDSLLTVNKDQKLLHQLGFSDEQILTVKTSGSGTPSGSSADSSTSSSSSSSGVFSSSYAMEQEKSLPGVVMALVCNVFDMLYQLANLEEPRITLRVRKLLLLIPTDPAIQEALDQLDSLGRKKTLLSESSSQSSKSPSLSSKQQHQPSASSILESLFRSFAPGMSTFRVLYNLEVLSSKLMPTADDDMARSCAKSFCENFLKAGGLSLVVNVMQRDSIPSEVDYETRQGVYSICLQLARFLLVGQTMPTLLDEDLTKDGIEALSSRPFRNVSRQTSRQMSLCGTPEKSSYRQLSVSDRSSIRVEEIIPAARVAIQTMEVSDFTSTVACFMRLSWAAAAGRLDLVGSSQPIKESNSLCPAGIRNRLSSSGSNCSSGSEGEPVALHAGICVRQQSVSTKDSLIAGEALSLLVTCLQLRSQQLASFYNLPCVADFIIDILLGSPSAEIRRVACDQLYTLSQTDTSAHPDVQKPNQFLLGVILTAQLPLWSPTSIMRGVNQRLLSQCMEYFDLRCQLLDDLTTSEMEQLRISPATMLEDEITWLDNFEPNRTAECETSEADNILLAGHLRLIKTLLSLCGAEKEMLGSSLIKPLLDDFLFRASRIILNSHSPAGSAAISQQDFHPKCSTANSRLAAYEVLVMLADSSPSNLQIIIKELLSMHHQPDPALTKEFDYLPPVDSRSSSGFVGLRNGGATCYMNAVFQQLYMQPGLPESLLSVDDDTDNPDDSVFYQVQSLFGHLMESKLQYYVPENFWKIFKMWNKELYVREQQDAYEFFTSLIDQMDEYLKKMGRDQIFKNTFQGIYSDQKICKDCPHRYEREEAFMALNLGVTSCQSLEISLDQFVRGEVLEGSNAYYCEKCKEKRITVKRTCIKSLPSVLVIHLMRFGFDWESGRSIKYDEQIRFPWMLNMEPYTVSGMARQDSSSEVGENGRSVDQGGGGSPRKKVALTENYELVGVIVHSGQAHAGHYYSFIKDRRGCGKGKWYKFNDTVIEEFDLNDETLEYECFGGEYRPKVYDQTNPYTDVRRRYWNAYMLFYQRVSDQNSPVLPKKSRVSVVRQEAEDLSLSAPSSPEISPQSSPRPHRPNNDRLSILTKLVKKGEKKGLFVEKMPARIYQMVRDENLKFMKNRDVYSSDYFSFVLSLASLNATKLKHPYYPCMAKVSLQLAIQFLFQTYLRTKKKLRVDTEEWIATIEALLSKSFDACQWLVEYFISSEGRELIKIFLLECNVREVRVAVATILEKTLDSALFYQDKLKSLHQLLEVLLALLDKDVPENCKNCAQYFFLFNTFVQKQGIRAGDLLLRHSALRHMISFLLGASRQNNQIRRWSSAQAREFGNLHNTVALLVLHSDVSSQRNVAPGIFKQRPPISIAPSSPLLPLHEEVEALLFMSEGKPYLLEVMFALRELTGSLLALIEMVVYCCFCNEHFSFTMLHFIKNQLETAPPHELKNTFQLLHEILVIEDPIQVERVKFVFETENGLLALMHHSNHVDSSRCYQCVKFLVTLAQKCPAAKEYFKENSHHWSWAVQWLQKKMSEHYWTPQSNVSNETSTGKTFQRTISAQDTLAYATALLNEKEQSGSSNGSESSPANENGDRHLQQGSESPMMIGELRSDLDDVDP

O=C(CCl)N1CCC(OCc2ccccc2F)CC1
inactive: USP16 -0.184 | USP19 -0.0583 | USP24 -0.486 | USP25 -0.163 | USP28 -0.161
